PubChem BioAssay AID1159580 (chemical genetic matrix, 2015)
About 2,000 (36%) of roughly 5,500 compounds were called active. About 18% were inconclusive and are not listed. Cut-off read from the data, not from the text of the source: active = normalized growth mostly below about 0.91 (no sharp cut-off); inconclusive = no clear call, values can overlap the other calls; inactive = mostly above about 0.92. The list shows a part of the results.

Experiment: chemical genetic growth profiling, strain panel (AID 1159580);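 note: tested at 20 µM; growth read once vehicle control cultures reached saturation at 30 °C; 1 = growth at the plate median or of vehicle wells; lower values mean less growth of the strain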
Conditions: S. cerevisiae deletion strains, growth OD

Measured: normalized growth

O=c1[nH]c2cc([N+](=O)[O-])c([N+](=O)[O-])cc2[nH]c1=O
inactive: locus YAL013W, strain DEP1, active compounds read low 0.998 | locus YAL040C, strain CLN3, active compounds read low 1.03 | locus YCL061C, strain MRC1 (second series), active compounds read low 1 | locus YDR363W, strain ESC2, active compounds read low 0.986 | locus YER002W, strain NOP16, active compounds read low 0.996 | locus YGR078C, strain PAC10, active compounds read low 1 | locus YGR229C, strain SMI1, active compounds read low 0.977 | locus YJR075W, strain HOC1, active compounds read low 0.987 | locus YMR263W, strain SAP30, active compounds read low 1 | locus YNL128W, strain TEP1, active compounds read low 1.01 | locus YNL153C, strain GIM3, active compounds read low 1.01 | locus YNL175C, strain NOP13, active compounds read low 1.01 | locus YNL197C, strain WHI3, active compounds read low 0.989 | locus YNL224C, strain SQS1, active compounds read low 0.989 | locus YNL322C, strain KRE1, active compounds read low 0.986 | locus YOR083W, strain WHI5 (second series), active compounds read low 0.969 | locus YPL055C, strain LGE1, active compounds read low 0.988 | locus YPL241C, strain CIN2, active compounds read low 1
